A selection: hits, their analogues and other compounds. The true share with any hit is near 18%.
TGFb inhibitor: qHTS for Inhibitors of TGF-b; HepG2 CAGA-GFP TGF-b/SMAD3 reporter, GFP fluorescence, 18 h; TGF-beta stimulated, 500 pg/mL final; Potency, µM (highest dose often 46.1 µM), for inactives: top-dose activity, negative = inhibition, actives largely listed as inhibitors; hit rate 1.2% among 410,000; AID 588855, 2011; further: potency means the concentration at half of the fitted maximal effect; on the % scale 0 is the no-effect control and ±100 the full control effect; nearly all actives have a fitted effect of over 65% in size
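First, reporter cells (HEPG2 CAGA-GFP) rested 2 h at 37 degrees C. Next, compounds were pinned in and TGF-beta added to 500 pg/mL final. After 18 h, GFP was imaged per cell and summed per well.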
HepG2 viability: qHTS for Inhibitors of TGF-b: Cytotox Counterscreen; AID 588856, 2011; hit rate 0.76% among 410,000; HepG2 CAGA-GFP viability, ATP luminescence, 18 h; Potency, µM (doses to about 46.1 µM), for the others: top-dose activity change, negative = cytotoxicity, actives largely listed as cytotoxic; further: potency means the concentration at half of the fitted maximal effect
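HepG2 CAGA-GFP cells (1000/well, DMEM with 1% FBS) received compound, then TGF-beta at 500 pg/mL final, and were incubated 18 hours at 37 degrees C. Viability was read by CellTiter-Glo luminescence. Media-only wells were set as complete cell-killing and DMSO as no toxicity.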
IL1B secr inh: qHTS for Inhibitors of Inflammasome Signaling: IL-1-beta AlphaLISA Primary Screen | THP-1 LPS/ATP IL-1B secretion, AlphaLISA, 16 h; hits give low values | activity change, % at 57.5 µM | hit rate 4.7% among 360,000 | AID 743279, 2014; in the data active means activity change below about -50%; inconclusive means mostly about -30% to -49%; further: on the % scale 0 is the no-effect control and ±100 the full control effect
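Secreted IL-1B measured by AlphaLISA bead assay after 16 h compound exposure of THP-1 cells; compounds (final up to 57.5 uM) added 1 h before LPS (250 ng/mL) and ATP (1.25 mM) stimulation; lower signal means less secretion.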
TDP1 cell CPT: qHTS for Inhibitors of human tyrosyl-DNA phosphodiesterase 1 (TDP1): qHTS in cells in presence of CPT; chicken DT40 Tdp1-/-;hTDP1 cells + 20 nM CPT, ATP luminescence, 48 h; AID 686979, 2013; Potency, µM (series often up to 46.2 µM), inactives show top-dose activity change, negative = growth inhibition, actives largely listed as inhibitors; hit rate 12% among 420,000; further: potency means the concentration at half of the fitted maximal effect; on the % scale 0 is the no-effect control and ±100 the full control effect; nearly all actives have a fitted effect of over 55% in size
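Chicken DT40 Tdp1-/- cells complemented with human TDP1, 400 cells/well, exposed to compounds plus 20 nM camptothecin for at least 48 h at 37 C; viability read as ATP content by CellTiter-Glo luminescence.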
TDP1 inh: qHTS Assay for Inhibitors of Tyrosyl-DNA Phosphodiesterase (TDP1); recombinant TDP1, AlphaScreen DNA substrate cleavage; Tyrosyl-DNA phosphodiesterase 1 (Homo sapiens), Q9NUW8; Potency, µM (series often up to 130 µM), for inactives: at the top dose activity change, negative = inhibition, most hits filed as inhibitors; AID 485290, 2010; hit rate 0.28% among 350,000; further: potency means the concentration at half of the fitted maximal effect; on the % scale 0 is the no-effect control and ±100 the full control effect; nearly all actives have a fitted effect of over 40% in size
Target sequence (Q9NUW8 whole entry, looked up): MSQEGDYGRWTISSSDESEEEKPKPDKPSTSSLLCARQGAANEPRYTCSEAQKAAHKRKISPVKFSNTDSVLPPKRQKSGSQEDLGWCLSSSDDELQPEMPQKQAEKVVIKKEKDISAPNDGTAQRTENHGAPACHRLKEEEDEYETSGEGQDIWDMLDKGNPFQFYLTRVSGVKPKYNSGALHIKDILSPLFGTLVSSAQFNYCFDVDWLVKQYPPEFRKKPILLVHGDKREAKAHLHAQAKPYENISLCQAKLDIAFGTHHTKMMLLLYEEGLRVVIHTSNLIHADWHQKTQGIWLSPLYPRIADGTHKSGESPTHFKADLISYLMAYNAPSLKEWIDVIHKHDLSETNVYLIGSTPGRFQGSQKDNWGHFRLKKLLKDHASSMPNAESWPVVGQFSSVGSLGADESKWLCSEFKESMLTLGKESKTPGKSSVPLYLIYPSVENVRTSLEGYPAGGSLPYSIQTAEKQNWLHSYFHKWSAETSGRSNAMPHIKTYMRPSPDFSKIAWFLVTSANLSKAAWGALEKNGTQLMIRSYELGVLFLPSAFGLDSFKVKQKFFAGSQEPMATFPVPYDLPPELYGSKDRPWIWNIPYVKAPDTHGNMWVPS
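Enzyme-compound mixtures sat 15 min at room temperature, followed by a 5 min reaction with 15 nM final substrate and 10 min with AlphaScreen beads. Recombinant human Tdp1 was used at 1 nM final.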
TDP1 cell noCPT: qHTS for Inhibitors of human tyrosyl-DNA phosphodiesterase 1 (TDP1): qHTS in cells in absence of CPT. Potency, µM (titrated, usually from 46.2 µM), without a hit: at the highest dose activity change, negative = growth inhibition, usual class: inhibitors. hit rate 15% among 420,000. AID 686978, 2013. DT40 Tdp1-/- hTDP1 cells, no CPT, ATP luminescence, 48 h; further: potency means the concentration at half of the fitted maximal effect; on the % scale 0 is the no-effect control and ±100 the full control effect; nearly all actives have a fitted effect of over 55% in size
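Camptothecin absent (DMSO only). Human TDP1-complemented DT40 knockout cells, 400 cells/well, 37 °C for minimum 48 hr; ATP measured via CellTiter-Glo, 30 min dark incubation, luminescence.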
* hit, by the source's call; i = inactive; ? = inconclusive; . = not tested or not shown; [ ] = another dose, or the depositor's remark. Unless noted, the call rests on the fitted dose curve; in most records, active means well fitted curve in the direction sought with a large enough effect; inconclusive means small, poorly fitted or top-dose-only effect, or another doubt; inactive means no such curve, though single readings can be large; an effect the other way counts as inactive or inconclusive.

SMILES	TGFb inhibitor	HepG2 viability	IL1B secr inh	TDP1 cell CPT	TDP1 inh	TDP1 cell noCPT
Cc1nc2c(c(C)nn2-c2ccccc2)c(C)c1CCC(=O)NCCCOC(C)C	-16%	1%	15	-27%	.	21µM*
CCOC(=O)c1ccccc1NC(=O)Cn1c(=O)n(CCC(=O)NCc2ccccc2OC)c(=O)c2ccccc21	-11%	-34%	.	?	-4%	16µM*
O=C(CCNS(=O)(=O)c1ccccc1)N1CCN(c2ccccc2F)CC1	8%	11%	5	-26%	4%	?
O=C(CCC(=O)OCc1ccc(C(=O)Oc2ccc(Cl)cc2)cc1)Nc1ccccc1	-7%	-6%	-5	-1%	-3%	7%
CCN(CC)c1ccc(N=C2C=CC(=O)C=C2NC(C)=O)cc1	8%	-15%	-72*	5.2µM*	.	2.9µM*
CCOc1ccc(N(CC(=O)N2CCN(c3ccccc3OC)CC2)S(=O)(=O)c2ccc(C)cc2)cc1	-23%	-19%	i	?	3%	21µM*
COc1ccc(O)c(CN2CCC3(CCC(CNC(=O)c4ccco4)O3)CC2)c1 (configuration not stated)	.	.	.	-2%	.	-12%
COc1cccc(CC(O)CC2c3c(cc4c(c3OC)OCO4)CCN2C)c1 (configuration not stated)	-3%	-30%	0	21µM*	.	15µM*
O=C(NC1CC1)c1cccc(NC(=O)C2CCN(S(=O)(=O)c3ccccc3C(F)(F)F)CC2)c1	-2%	-5%	-8	?	.	26µM*
CC(C)(C)CC(C)(C)N=C1Nc2ccc([N+](=O)[O-])cc2N[C@]12C[C@H]1CCCC(=O)N3CC[C@@H](C2)[C@@H]13	?	-27%	.	18µM*	.	11µM*
CCOC(=O)/C(=N\Nc1ccc(Cl)cc1)Sc1nnc(-c2ccc(OC)cc2)n1C	-7%	7%	-3	-17%	0%	-12%
COc1cccc(NC(=O)c2cnc(SCC(=O)N3CCOCC3)n(C)c2=O)c1	0%	5%	.	15µM*	3%	15µM*
COc1ccc(CCC(=O)OCC(=O)Nc2ccc(OC)c(OC)c2)cc1OC	-1%	0%	30	5%	7%[0.0935 µM]	-18%
Cc1nn(CC#N)c(=O)n1-c1ccccc1	1%	-2%	21	-1%	2%	-1%
COc1ccc(C(=O)N2CCCC(C)(C(=O)NS(=O)(=O)C3CC3)C2)cc1 (configuration not stated)	2%	3%	24	?	.	1.5µM*
Cc1ccnc(NS(=O)(=O)c2ccc(NC(=O)c3ccc(Cl)cc3[N+](=O)[O-])cc2)n1	-1%	-7%	-21	-13%	7%	12%
COc1ccc2[nH]c3c(c2c1)CCN1C(=O)N([C@@H](C)C(=O)NCc2c(F)cccc2Cl)C(=O)[C@]31C	-16%	-10%	-8	18µM*	.	?
S=C(NCCc1ccccn1)Nc1ccc(Cl)cc1	?	6%	-2	18µM*	8%	18µM*
COc1ccc(-c2ccc3c(c2)[C@@H]2C[C@H]4[C@@H](C(=O)N2CC3)[C@H](C)ON4C)cc1	-35%	-32%	7	?	.	?
Cc1ccc(C)c(Cn2c(-c3cccs3)nc3ccccc32)c1	?	-6%	.	?	0%	?
O=C(CNC(=O)N1CC(=O)Nc2ccccc21)Nc1cccc(F)c1	4%	5%	-4	1%	3%	12%
COc1ccc([N+](=O)[O-])cc1NC(=O)C(C)OC(=O)Cn1[nH]c(=O)c2ccccc2c1=O (configuration not stated)	-19%	0%	3	-2%	-5%[0.505 µM]	-12%
CCC(C(=O)NC1CCCCC1)n1nc(C)c2sc3ccccc3c2c1=O (configuration not stated)	?	3%	.	10µM*	9%	9.2µM*
CC(OC(=O)c1cc(-c2cccnc2)nc2ccccc12)C(=O)Nc1ccc2ccccc2c1 (configuration not stated)	-8%	-30%	-8	?	6%	18µM*
Cc1ccccc1Cn1c(-c2cncs2)nc2ccccc21	-15%	-16%	-52*	?	2%	?
SMILES	TGFb inhibitor	HepG2 viability	IL1B secr inh	TDP1 cell CPT	TDP1 inh	TDP1 cell noCPT
COc1ccc(CN2CCCC(CO)(Cc3ccc(F)cc3F)C2)cc1 (configuration not stated)	-14%	-55%	-84*	?	0%	?
Cc1cccc2cc(CN(CCCO)C(=O)Nc3ccc(Cl)cc3)c(=O)[nH]c12	?	-16%	?	?	4%	21µM*
OC1CCCC1	6%	-1%	16	13%	1%	9%
C[N+](C)(C)CCNC(=O)c1ccccc1	.	.	0	-3%	.	-4%
CC1CC=CC2C1C(=O)N(Cc1ccccc1)C2c1ccc(-c2ccc(F)cc2)cc1F (configuration not stated)	-21%	-18%	.	.	-3%	.
O=C(CN1CCN(C(=O)c2ccccc2)CC1)Nc1cc(S(=O)(=O)N2CCCC2)ccc1Cl	?	-19%	7	?	1%	?
O=C(NCc1ccccc1)c1onc(CSc2ccc(Cl)cc2)c1C(=O)NCc1ccccc1	-7%	-10%	-27	?	1%	?
COC(=O)C1=C(C)N(CC2CC2)C(=O)N[C@H]1CCc1ccccc1	.	.	.	.	7%	.
CC(=O)c1cc2ccccc2c2ccccc12	-15%	-21%	.	4%	.	-22%
CCN(CC)S(=O)(=O)c1ccc(C)c(NC(=S)N2CCN(Cc3ccc4c(c3)OCO4)CC2)c1	-30%	-2%	-12	21µM*	-10%	21µM*
C/[N+]([O-])=C/c1c(OCc2ccccc2)ccc2ccccc12	-16%	-21%	-11	-1%	.	23µM*
C1CN(CC23CC4CC(CC(C4)C2)C3)CCO1	9%	-11%	-1	-21%	4%	16µM*

High-throughput results as filed in PubChem BioAssay.
